Where only a bound is given, the exact number is not on record here.

The target in one experiment is SpBzz1-D2. The experiment in a line: SPOT peptide array binding signal intensity (averaged, normalized) (arbitrary units (background-subtracted, floor 0; scale differs between SH3 domains)); higher = stronger binding of the SH3 domain to the peptide. In short, it runs like this:
(§1)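 To measure binding, SH3 domains from four yeast species were fused to GST, expressed in E. coli BL21(DE3) and purified on glutathione Sepharose. Each domain was incubated at 10 μg/ml overnight at 4°C on cellulose membranes with synthetic 15-mer peptides whose cysteines were replaced by serines. Anti-GST antibody, an HRP anti-mouse secondary and luminol were used for detection, and images were quantified with Genespotter. Reported binding signal is normalized, background-subtracted spot intensity averaged over replicates, in arbitrary units that differ between domains.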
For the molecule DTIDNVKSKIQDKEG, the “SPOT peptide array binding signal intensity” value was at most 0.

The next experiment concerns the target SpCyk3. Described as above. In short, it runs like this:
as §1
DTIDNVKSKIQDKEG: the “SPOT peptide array binding signal intensity” value was at most 0.

For a further experiment, the target named is SpHof1. Described as above. The essentials:
as §1
Regarding DTIDNVKSKIQDKEG, the “SPOT peptide array binding signal intensity” value is at most 0.

In the next experiment the target is SpHof1-2. The experiment is described as above. The essentials:
as §1
For DTIDNVKSKIQDKEG, the “SPOT peptide array binding signal intensity” value is at most 0.

Another experiment has as its target SpHof1-3. The description is as above. In short, it runs like this:
as §1
For the molecule DTIDNVKSKIQDKEG, the “SPOT peptide array binding signal intensity” value came out at 7.75.

A further experiment has as its target SpHse1. Described as above. In short, it runs like this:
as §1
Turning to DTIDNVKSKIQDKEG, the “SPOT peptide array binding signal intensity” value is at most 0.

The target of another experiment is SpLsb1. The description is as above. The essentials: as §1
Take DTIDNVKSKIQDKEG: the “SPOT peptide array binding signal intensity” value is at most 0.

The target of another experiment is SpLsb4. The description is as above. In short, it runs like this:
as §1
On to DTIDNVKSKIQDKEG, for which the “SPOT peptide array binding signal intensity” value was at most 0.

The target of another experiment is SpMyo1. The description is as above. The essentials:
as §1
With DTIDNVKSKIQDKEG, the “SPOT peptide array binding signal intensity” value was at most 0.

The target of another experiment is SpNbp2. Described as above. In short, it runs like this: as §1
Consider DTIDNVKSKIQDKEG, for which the “SPOT peptide array binding signal intensity” value is at most 0.

The next experiment concerns the target SpPex13. The experiment is described as above. The essentials:
as §1
On to DTIDNVKSKIQDKEG, for which the “SPOT peptide array binding signal intensity” value is at most 0.

For another experiment, the target named is SpRvs167. The experiment is described as above. In short, it runs like this:
as §1
As to DTIDNVKSKIQDKEG, the “SPOT peptide array binding signal intensity” value is at most 0.

A further experiment concerns the target SpSla1-D1-D2. The description is as above. In short, it runs like this:
as §1
Turning to DTIDNVKSKIQDKEG, the “SPOT peptide array binding signal intensity” value was at most 0.

The target in a further experiment is SpSla1-D3. The description is as above. The essentials:
as §1
Take DTIDNVKSKIQDKEG: the “SPOT peptide array binding signal intensity” value is at most 0.

The values are drawn from the supplement of paper PMC4466140.
